High-throughput results deposited in PubChem by The Scripps Research Institute Molecular Screening Center.
An excerpt weighted towards active compounds, which were near 1.1% of everything screened.
HTR5A inv ag – counter-screen for OPRM1-OPRD1 inverse agonists: human HTR5A inverse agonism. P47898. actives 0.083% (n = 340,000). AID 504634. HTR5A cell line, luminescence. inhibition, % at 9.3 µM; in the data active = inhibition mostly above about 23%, no sharp cut-off; inactive = mostly below about 18%
Target sequence (P47898 whole entry, looked up): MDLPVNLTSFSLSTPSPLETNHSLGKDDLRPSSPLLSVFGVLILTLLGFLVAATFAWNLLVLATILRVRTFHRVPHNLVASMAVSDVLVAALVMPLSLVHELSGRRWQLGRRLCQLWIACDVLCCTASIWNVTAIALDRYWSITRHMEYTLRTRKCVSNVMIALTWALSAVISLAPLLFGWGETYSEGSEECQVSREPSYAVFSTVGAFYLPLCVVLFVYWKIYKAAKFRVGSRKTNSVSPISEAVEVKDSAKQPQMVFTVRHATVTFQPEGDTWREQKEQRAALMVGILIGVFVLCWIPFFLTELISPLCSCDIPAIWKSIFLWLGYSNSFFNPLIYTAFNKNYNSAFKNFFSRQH
MOR-DOR ag – OPRM1-OPRD1 heterodimerization agonism; cells, luminescence; activation, % at 9.3 µM; actives 0.3% (n = 340,000); AID 504326; in the data active = activation above about 18%
MOR-DOR inv ag – inverse agonists of human mu-delta opioid receptor heterodimerization; P35372+P41143; cell-based MOR-DOR heterodimer luminescence, inverse agonism; inhibition, % at 9.3 µM; actives 0.21% (n = 340,000); AID 504357; in the data active = inhibition above about 22%, passing the limit was not always enough
HTR5A ag – HTR5A agonism, opioid heterodimer counter-screen; P47898; HTR5A agonist assay, luminescence, cell-based; activation, % at 9.3 µM; actives 0.61% (n = 340,000); AID 504692; in the data active = activation mostly above about 9.5%, no sharp cut-off; inactive = mostly below about 7.6%
Of the large screens only hits and unclear results are named; the others gave an inactive call.

Cc1ccc(NC(=O)C(C)OC(=O)c2n[nH]c3ccccc23)cc1 (stereo unspecified)	none
O=C1CCc2cc(S(=O)(=O)N3CCN(c4cccc(C(F)(F)F)c4)CC3)ccc2N1	MOR-DOR ag 25, HTR5A ag 13
COc1ccc(-n2c(Cn3c(=O)sc4ccccc43)nnc2SC)cc1	HTR5A ag 11.8
Cc1ccc(S(=O)(=O)Nc2nc(C)c(C(=O)Nc3ccccc3)s2)cc1	none
CCOC(=O)c1ccc(NC(=O)c2cccc(S(=O)(=O)N3CCN(C(C)=O)CC3)c2)cc1	HTR5A ag 12
CCN(CC)CCn1c(=S)[nH]c2ccc(Br)cc2c1=O	none
CCCSC1=C(C#N)C(c2ccc(OC)cc2)C2=C(CC(C)(C)CC2=O)N1 (stereo unspecified)	HTR5A ag 11
CCN(CC)C(=O)Cn1c(=O)n(Cc2ccc(F)cc2)c(=O)c2sccc21	none
COc1cccc(-n2nc(C(N)=O)c(O)cc2=O)c1	none
CCN1C(=O)CS/C1=N\S(=O)(=O)c1ccc(Cl)cc1	none
CC(C)c1ccc(NC(=O)NC2(C(=O)NCc3cccnc3)CCCCC2)cc1	none
CC(C)(C)c1cc(CCC(=O)NN)cc(C(C)(C)C)c1O	HTR5A ag 12
Cc1ccc(C)c(S(=O)(=O)N2CC(=O)N(CCc3ccccc3)C(=O)C2)c1	none
Cc1ccc(CNC(=O)CN(c2ccc(Cl)cc2)S(C)(=O)=O)cc1	none
CCC(C)Sc1ccc(-c2nc3ccc(C)cn3c2NCc2ccccc2)cc1OC (stereo unspecified)	HTR5A ag 11
NC(=O)CN1CCN(c2cccc(Cl)c2)CC1	HTR5A ag 14
CN(Cc1ccccc1)C(=O)C1CCN(S(=O)(=O)c2cc([N+](=O)[O-])ccc2Cl)CC1	HTR5A ag 13.4
COC(C(=O)N1CCC(CCC(=O)Nc2ccccc2)CC1)c1ccccc1 (stereo unspecified)	none
O=C(CCl)N(c1ccccc1)C1CCCCC1	MOR-DOR ag 32.6, HTR5A ag 42.1
COc1ccc(C)cc1NC(=O)NNC(=O)C1CCC(C(C)(C)C)CC1 (stereo unspecified)	HTR5A ag 13.1
COc1ccc(NS(=O)(=O)c2cc(C(=O)N3CCC3)ccc2C)cc1	none
O=C(Oc1c(CN2CCOCC2)cc(Cl)c2cccnc12)c1cccs1	none
CSc1ncc(C(=O)Nc2ccccc2F)c(-c2ccccc2)n1	none
Cc1ccccc1-c1cc2c(nn1)-c1ccccc1C2=O	none
CC(C)Oc1ccc(C(=O)Nc2ccc(Cl)c(S(=O)(=O)Nc3ccc(Cl)cc3)c2)cc1	HTR5A ag 12
Fc1ccc(/C=C2\CCCC3=C2Nc2ncnn2C3c2ccc(F)cc2)cc1 (stereo unspecified)	HTR5A ag 10.5
OC(CN1CCN(c2cccc(Cl)c2)CC1)c1ccccc1 (stereo unspecified)	HTR5A ag 13
Cc1cc(C)c2c(c1)CC(C)(C)CC2=O	HTR5A ag 9.2
O=C(CCCCCn1c(=S)[nH]c2cc3c(cc2c1=O)OCO3)N1CCN(c2ccccc2)CC1	none
O=C(Nc1cc(Sc2ccccn2)cc([N+](=O)[O-])c1)c1cccc(Cl)c1	none
O=S(=O)(c1ccc(Br)s1)N1CCN(CCOc2ccccc2)CC1	none
CC(C)Cn1c(N)c(C(=O)CSc2ncn[nH]2)c(=O)n(C)c1=O	none
COc1ccccc1NC(=O)CS(=O)(=O)c1cccc2nsnc12	HTR5A ag 12
CCOC(=O)C1CCCN(c2c(C(=O)c3ccccc3)cnc3ccc(OC)cc23)C1 (stereo unspecified)	HTR5A inv ag 30, MOR-DOR inv ag 36
O=S(=O)(c1ccc(Cl)cc1)N(CCCN1CCOCC1)Cc1cccs1	HTR5A ag 11
CCN1C(=NCCN2CCOCC2)N[C@@H](c2ccccc2)C(C(=O)OC)=C1C	none
O=C(Nc1ccc(-c2nc3ccccc3[nH]2)cc1)c1ccc2c(c1)OCO2	HTR5A ag 13
CCCCC1CCC(C(=O)N(CCCC)c2c(N)n(CCCC)c(=O)[nH]c2=O)CC1 (stereo unspecified)	none
CC(C)NC(=O)NC(=O)COC(=O)c1c2c(nc3ccccc13)CCC2	HTR5A ag 14
CCCC(c1nnnn1Cc1cccs1)N1CCN(C)CC1 (stereo unspecified)	none
CCO[C@H]1OC(C(=O)N2CCCCCCC2)=C[C@@H](C)[C@@H]1CCCO	none
Cc1cc(NC(=O)c2ccc(COc3ccccc3Cl)o2)no1	HTR5A ag 9.7
O=C(COc1ccc2ccc(=O)oc2c1)OCc1ccccc1	HTR5A ag 12
O=C(Cn1c(=O)n(-c2ccc(F)cc2)c(=O)c2sccc21)NC1CCCCC1	HTR5A ag 12.2
CCN(C[C@H]1N[C@@](Cc2ccccc2)(C(=O)OC)[C@H]2C(=O)N(Cc3ccccc3)C(=O)[C@@H]12)C(=O)COc1ccccc1	none
CSc1ccc(/C=C/C(=O)OCC(=O)c2ccc[nH]2)cc1	HTR5A ag 13
COc1ccc2nnc(-c3ccccc3)n2n1	none
CC(=O)n1cc(N(C(=O)CCl)c2ccccc2)c2ccccc21	MOR-DOR ag 65, HTR5A ag 57
Cc1cc(C)c(S(=O)(=O)N2CCCOC2CNC(=O)C(=O)NCCc2c[nH]c3ccccc23)c(C)c1 (stereo unspecified)	HTR5A ag 11.5
O=Cc1[nH]c2ccccc2c1N(C(=O)CCl)c1ccc([N+](=O)[O-])cc1	none
CCN1C(=O)C(=O)N(CC(=O)NC(C)CCc2ccccc2)C1=O (stereo unspecified)	none
COC(=O)c1cccc(NC(=O)CCNC(=O)c2ccco2)c1	HTR5A ag 13
CC(=O)NC1CC2CCCC(C1)N2Cc1ccc(C)cc1 (stereo unspecified)	HTR5A ag 14
CN1CCC(N(C)C(=O)c2sc3cc(F)ccc3c2Cl)CC1	none
Cc1cc(C(=O)CN2C(=O)C(=O)N(CC(C)C)C2=O)c(C)n1C1CC1	none
Cc1cccc(N2CCN(S(=O)(=O)c3ccc4c(c3)NC(=O)C(C)S4)CC2)c1C (stereo unspecified)	none
O=C1N/C(=C/c2cccn2-c2ccccc2)C(=O)N1Cc1ccc(F)cc1	none
CCOC(=O)C(C)Oc1cccc2c(=O)n(CC(=O)NCc3ccc4c(c3)OCO4)ccc12 (stereo unspecified)	HTR5A ag 12.0
CN(CC(=O)NCc1ccco1)CC(=O)Nc1c(Cl)cccc1Cl	none
CCN(CC(=O)Nc1cccc(OC)c1)c1ncnc2sc(C)c(C)c12	none
Cc1nc2ccccc2c(=O)n1CCN1CCOCC1	none
COc1ccccc1N1C(=O)c2cccc3cccc(c23)C1=O	none
CCOc1ccc(-n2nnnc2SCC(=O)c2ccccc2)cc1	HTR5A ag 13.4
COc1ccc(-c2sc3ccccc3c2-c2ccc(OCCN(C)C)cc2)cc1	HTR5A ag 14
CC1=C(C)/C(=N\OS(=O)(=O)c2ccccc2)C=CC1=O	MOR-DOR ag 62
Cc1cc(Cl)ccc1OC(C)C(=O)NNC(=O)C1CCCCC1C(=O)O (stereo unspecified)	none
CC(C)(C)c1cc(CCC(=O)N2CCC2)cc(C(C)(C)C)c1O	none
Cn1c(=O)n(C)c2cc(C(=O)O)ccc21	none
